Measured values from PubChem BioAssay AID2733 (National Center for Advancing Translational Sciences (NCATS), 2010).
Records with an inconclusive call do not appear. Values without a mark were called inactive. Calls of active or inactive are those of the source. The call rests on the fitted dose curve; in most records, active means well fitted inhibition curve with a large enough effect; inconclusive means small, poorly fitted or top-dose-only effect; inactive means flat fitted curve, though single readings scatter.

Assay: High Content Assay for Compounds that inhibit the Assembly of the Perinucleolar Compartment: PC3M Cytotoxicity
Details: PC3M cells, ATPLite luminescence viability, 24 h; series mostly up to 46.1 µM; activity change, negative = cytotoxicity: at the top concentration
Outline: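 PC3M-GFP cells (2000/well) adhered 4 h, then given 23 nl of compound stock in duplicate. After 24 h at 37 C, ATP measured by ATPLite luminescence; camptothecin positive control, DMSO negative.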

Row | Compound | Potency | activity change, negative = cytotoxicity [%]
1 | O=S(=O)(Nc1cc(Sc2cccc3cccnc23)c(O)c2ccccc12)c1ccc(F)cc1 | 15.8 µM (active) | –
2 | O=[N+]([O-])c1cc(/C=N/Nc2nc3ccccc3[nH]2)c(O)cc1O | 7.94 µM (active) | –
3 | Nc1ccc2c(c1)C(=O)C(=O)c1ccccc1-2 | 22.4 µM (active) | –
4 | CCOC(=O)Cn1c(-c2nonc2NC(=O)c2ccccc2F)nc2ccccc21 | 4.47 µM (active) | –
5 | CCOC(=O)CSc1nc2c(sc3ccc([N+](=O)[O-])cc32)c(=O)n1Cc1ccco1 | – | 8.39
6 | O=C1C(Nc2ccccc2)=C/C(=N/S(=O)(=O)c2cccs2)c2ccccc21 | 15.8 µM (active) | –
7 | O=C(N/N=C/c1cc2c3c(c1O)CCCN3CCC2)c1ccccc1O | 3.16 µM (active) | –
8 | Cc1cccc(C)c1Nc1c(-c2ccc(N3CCOCC3)cc2)nc2ncccn12 | – | -2.92
9 | CNC1=C(N(C(C)=O)c2ccc(Br)cc2)C(=O)c2ccccc2C1=O | 8.91 µM (active) | –
10 | COc1cc(/C=N/NC(=O)c2ccc(CSc3nc4ccccc4[nH]3)cc2)cc(OC)c1OC | – | -25
11 | COc1ccc(CN2CCC(C(=O)NCCc3ccc(OC)c(OC)c3)CC2)c(OC)c1 | – | -5.79
12 | COc1ccc2nc3sc(C(=O)NCCCN4CCc5ccccc5C4)cc3cc2c1 | 31.6 µM (active) | –
13 | O=C(Nc1ccc(NC(=O)C2CC2)cn1)c1ccccc1Cl | 28.2 µM (active) | –
14 | COc1ccc(-c2cc(C#N)nc(N3CCN(C)CC3)n2)cc1 | – | -4.37
15 | COc1ccccc1NC1=C(N2CCCCC2)C(=O)c2ccccc2C1=O | 7.94 µM (active) | –
16 | COc1ccc(-c2nc(NC(=O)c3n[nH]c(=O)c4ccccc34)sc2C)cc1 | 7.08 µM (active) | –
17 | O=C(Nc1cccnc1)c1cccs1 | – | 13.2
18 | C=CCNC(=S)N/N=C(\C)c1ccccn1 | 6.31 µM (active) | –
19 | COC(=O)c1ccc(CSc2ccccc2C)o1 | – | 11.2
20 | Cc1cc(C)c(S(=O)(=O)/N=C2/C=C(Sc3ncn[nH]3)C(=O)c3ccccc32)cc1C | 14.1 µM (active) | –
21 | CCCCN(C(=O)Nc1ccc(Cl)cc1)C1CCN(C(C)=O)CC1 | – | -17.1
22 | C/C(N)=C(/C#N)C(=O)COC(=O)c1cc(C)n(-c2ccc(F)cc2)c1C | 12.6 µM (active) | –
